PubChem BioAssay (Tox21)
A number with no mark means an inactive call. Calls come from the whole dose curve; as a rule, active = well fitted curve in the direction sought with a large enough effect in the repeat runs; inconclusive = weak or mixed curves; inactive = flat fitted curve, though single readings scatter.

Assay: qHTS assay to test for compound auto fluorescence at 460 nm (blue) in HepG2 cells (AID 720687)
Settings: autofluorescence 405/460 nm, 1 h; series mostly up to 91.3 µM; fluorescence, % of fluorescent control: at the top concentration
In short: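 HepG2 cells in MEM with 10% FBS, attached overnight at 37 C, were exposed to compound or DMSO for 1 hr at 37 C, 5% CO2. Blue fluorescence was read at 405/460 nm, with triamterene as reference fluorophore.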
% is set by controls: 0 for no effect and ±100 for the full control effect.

Row | Structure (SMILES) | fluorescence, % of fluorescent control
1 | Cc1c(NC(=O)c2cccnc2)c(=O)n(-c2ccccc2)n1C | 0.0214% [at 18.6 µM]
2 | CN(C)CC/C=C1/c2ccccc2COc2ccc(CC(=O)O)cc21 | -0.0647% [at 46 µM]
3 | COc1cc2c(cc1OC)C(=O)C(CC1CCN(Cc3ccccc3)CC1)C2 (centres undefined) | 0.0727% [at 46 µM]
4 | O=C(O)CNC(=O)CNC(=O)CNC(=O)CSC(=O)c1ccccc1 | -0.0035% [at 46 µM]
5 | O=C(CCCCC(=O)Nc1c(I)cc(I)c(C(=O)O)c1I)Nc1c(I)cc(I)c(C(=O)O)c1I | -0.128% [at 46 µM]
6 | CC12CCC(C1)C(C)(C)C2O (centres undefined) | -0.0573%
7 | C=C(C)C1CC=C(C)C(=O)C1 (centres undefined) | 0.11%
8 | O=[N+]([O-])c1c(Cl)cc(Cl)cc1Cl | -0.0314%
9 | Cc1cc(C)c(C(=O)O)c(C)c1 | -0.0745%
10 | Cc1c(Cl)cccc1Cl | 0.0323%
11 | ONc1ccccc1 | -0.0329% [at 95.7 µM]
12 | N[C@@H](CSCCCO)C(=O)O | 0.157% [at 46 µM]
13 | C=CCN1C[C@H](C(=O)N(CCCN(C)C)C(=O)NCC)C[C@@H]2c3cccc4[nH]cc(c34)C[C@H]21 | 0.519% [at 46 µM]
14 | O=C1c2ccccc2C(=O)c2cc(Cl)ccc21 | -0.0186% [at 3.72 µM]
15 | CN(C)C(C)(C)CO | 0.0176%
16 | CCCCCc1cccc(=O)o1 | 0.401%
17 | O=C(O)CCCCCC(=O)O | 0.0143%

Row | Structure (SMILES) | fluorescence, % of fluorescent control
18 | CCCCCC(C)O (centres undefined) | 0.126%
19 | CC1=C(C(=O)O)N2C(=O)[C@@H](NC(=O)[C@H](N)c3ccccc3)[C@H]2SC1 | -0.0064% [at 46 µM]
20 | CC(=O)C1C(=O)C=C(C)OC1=O (centres undefined) | 0.186%
21 | CCC(C)C(=O)OCCc1ccccc1 (centres undefined) | 0.114%
22 | CCC(C)OC(C)CC (centres undefined) | 0.0302% [at 95.7 µM]
23 | N#CCC(=O)NN | -0.064% [at 46 µM]
24 | OCCN1CCOCC1 | 0.0473%
25 | O=C1CCC(=O)N1Cl | 0.0022%
26 | CCCC(=O)Nc1ccc(OCC(O)CNC(C)C)c(C(C)=O)c1 (centres undefined) | 0.0344% [at 18.6 µM]
27 | OC[C@@H](O)C(O)[C@@H](O)CO (some centres undefined) | 0.0151% [at 95.7 µM]
28 | O=C(CN1CCNCC1)NC1CCCCC1 | -0.0065% [at 46 µM]
29 | CC(=O)O[C@H]1C[C@@H]2CC[C@@]1(C)C2(C)C | 0.0388%
30 | CN1C[C@@H]2C[C@H]1CN2c1cc2c(cc1F)c(=O)c(C(=O)O)cn2C1CC1 | 0.266% [at 46 µM]
31 | CCCCCCCCCCCCCCCCCC#N | 0.0381% [at 95.7 µM]
32 | Nc1nnnn1-c1ccccc1 | -0.0311% [at 46 µM]
33 | Cn1c(=O)c2[nH]c(Br)nc2n(C)c1=O | 0.0004% [at 46 µM]
34 | NCCOCCN | -0.126%
